Sampled rows, rich in hits. Any-hit rate of the full collection: about 3%.
HIF-2a block – HIF-2a inhibition; 786-0 RCC cells HIF-2a reporter, luciferase luminescence, overnight; inhibition, % at 18.8 µM; actives 0.72% (n = 360,000); AID 624352;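 active = inhibition of the luminescence signal of 40% or more relative to plate controls, in a single-dose primary screen at 18.75 µM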
TRPM1 prom inh – MITF TRPM1 promoter inhibition in SK-MEL-5 cells | SK-MEL-5 TRPM1 promoter luciferase, 24 h | inhibition, % at 12.5 µM | actives 0.83% (n = 330,000);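 active = mean inhibition across replicates of 60% or more, whatever share of single replicates reaches that level; inconclusive = some that reach 60%, reason not given; inactive = mean inhibition across replicates below 60%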
CF NFkB inh – blocks PAF-induced NF-kB reporter in cystic fibrosis cells; KKLEB NF-kB-GFP reporter, GFP fluorescence overnight; inhibition, % at 5 µM; actives 0.86% (n = 360,000); AID 588850;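 active = at least 50% inhibition at 5 µM, scaled per plate between neutral and stimulator controls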;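 also: PAF is a Pseudomonas aeruginosa culture filtrate used as stimulus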
KKLEB tox – counter-screen for CF NF-kB inhibitors: cytotoxicity; activity change (cytotoxicity), % at 5 µM; actives 0.36% (n = 360,000); AID 602141; KKLEB CF airway cells viability, ATPlite luminescence, overnight; active compounds read low; cells stimulated with P. aeruginosa culture filtrate;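 active = corrected activity change at or below -50% at 5 µM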
Peg3 prom inh – Peg3 promoter activity inhibition. HeLa PEG-Prom luciferase reporter, luminescence, overnight. inhibition, % at 20 µM. actives 1.7% (n = 360,000);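 active = inhibition of at least 50% at 20 µM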
EBV LMP1 NFkB – Epstein-Barr LMP1 NF-kappaB reporter inhibition; LMP1-induced NF-kappaB luciferase reporter cells, luminescence; actives 0.69% (n = 350,000); inhibition, % at 12.5 µM; in the data active = inhibition above about 41%; inconclusive = no clear call, values can overlap the other calls
Large screens that a line does not name were inactive.

OC(CSc1ccccc1)CN1CCN(c2ccccc2)CC1 (stereo not drawn)	none
COc1cccc(C(=O)OCn2nnc3ccccc3c2=O)c1OC	EBV LMP1 NFkB 53
CCCCNC(=O)C1CCN(S(=O)(=O)c2ccc3c(c2)CC(C)N3C(=O)C2CC2)CC1 (stereo not drawn)	none
CC(=O)Nc1c(Br)cc2c(c1Br)C(=O)c1ccccc1-2	none
COc1ccc(S(=O)(=O)N2c3ccccc3OCC2C)cc1 (stereo not drawn)	none
O=[N+]([O-])c1cccc(-c2csc(N/N=C/c3cccc(O)c3)n2)c1	Peg3 prom inh 101.8
CC(C)OC(=O)C1=C(N)N2C(=O)CSC2=C(C(=O)OC(C)C)C1	Peg3 prom inh 52.3
COc1cc(OC)c2c(-c3ccccc3)cc(=O)oc2c1C(CCN1CCOCC1)c1ccc(N(C)C)cc1 (stereo not drawn)	none
CCC(C)Sc1cc(-c2nc3ccc(C)cn3c2NCc2ccccc2)ccc1OC (stereo not drawn)	CF NFkB inh 58, Peg3 prom inh 96
COc1ccc2nc3n(c(=O)c2c1)-c1cc2ccccc2cc1C(=O)NC3Cc1ccccc1 (stereo not drawn)	none (no result: TRPM1 prom inh)
COc1ccc(C(=O)/C=C/c2ccccc2)c(OC)c1	Peg3 prom inh 68
CCCCCCCC(=O)OCC(O)CO (stereo not drawn)	KKLEB tox -59.5
CCN(CC(=O)Nc1cc(Cl)ccc1C)CC(=O)NC1CC1	none (no result: TRPM1 prom inh)
Clc1ccc2nc(-c3ccccc3)cn2c1	none
CC(C)NC(=O)C1(C)CN(S(C)(=O)=O)CC(=O)N1CCCN1CCOCC1 (stereo not drawn)	none (no result: TRPM1 prom inh, CF NFkB inh, KKLEB tox, Peg3 prom inh, EBV LMP1 NFkB)
O=C(NCCc1ccccc1)C1Cc2c(-c3ccc(Cl)cc3)ccnc2O1 (stereo not drawn)	none (no result: TRPM1 prom inh, EBV LMP1 NFkB)
COc1cc(C(=O)NCC(c2ccco2)N2CCCC2)ccc1OCc1ccc(Cl)cc1Cl (stereo not drawn)	Peg3 prom inh 56 (no result: TRPM1 prom inh)
COc1cccc(C(=O)OCC(=O)NC23CC4CC(CC(C4)C2)C3)c1	none
C=CCn1c2ccccc2c2nnc(SCCCn3c(=O)[nH]c4ccccc43)nc21	Peg3 prom inh 65.3
Cc1cc(NCCCN2CCOCC2)n2ncc(-c3ccc(Cl)cc3)c2n1	none
CNC(=O)C1Cc2ccccc2CN1S(=O)(=O)c1cccs1 (stereo not drawn)	Peg3 prom inh 51
CCCc1ccc(-c2ccc(F)c(N)c2)nc1	EBV LMP1 NFkB 69.3
Cc1nc2ccc(Cl)cc2c(-c2ccccc2)c1C(=O)N(C)C	none
Clc1ccc(-c2csc3ncnc(Cl)c23)cc1	none
Cc1ccc(C(C)C)c(OCc2ccc(C(=O)N/N=C/c3ccc(O)c(O)c3)cc2)c1	HIF-2a block 71.5
CC(C)CC(NC(=O)c1ccc(Cl)cc1)C(=O)OCC(=O)c1ccc2c(c1)NC(=O)CO2 (stereo not drawn)	Peg3 prom inh 84
CC(=O)c1c(C)[nH]c(C(=O)Nc2nc(C)cs2)c1C	EBV LMP1 NFkB 71.4
COc1ccc(-c2cn[nH]c2-c2ccc(OCc3ccc(F)cc3)cc2O)cc1OC	none
NC(=O)C1=CC2C3C=CC2(O)C(=O)OC3O1 (stereo not drawn)	TRPM1 prom inh 71, Peg3 prom inh 102
CC(C)c1ccc(C(C(C(=O)c2ccccc2)N2CCOCC2)N2CCOCC2)cc1 (stereo not drawn)	none
COc1ccc2sc(N(CCCN(C)C)C(=O)c3ccc(S(=O)(=O)N4CCCC4)cc3)nc2c1	none
O=C(Cn1ccc(C(F)(F)F)n1)Nc1cccc(S(=O)(=O)N2CCCCC2)c1	EBV LMP1 NFkB 52.8
CN(C)CCCN=c1cc(-c2ccccc2)oc2ccc(Cl)cc12	Peg3 prom inh 99.7
O=C(CN1CCN(S(=O)(=O)c2ccc(F)cc2)CC1)Nc1cccc(C(F)(F)F)c1	EBV LMP1 NFkB 74.4
CC(=O)c1cccc(-c2ccnc3c2CC(C(=O)Nc2cccc(Oc4ccccc4)c2)O3)c1 (stereo not drawn)	none (no result: TRPM1 prom inh, EBV LMP1 NFkB)
O=C(COc1ccc(/C=N/NC(=O)c2cc3ccccc3o2)cc1Cl)Nc1ccccc1	TRPM1 prom inh 95.3, CF NFkB inh 89.8, KKLEB tox -92.7, Peg3 prom inh 107.7
CCCc1nc2ccc(Br)cn2c1Cc1cccc(Cl)c1	none (no result: TRPM1 prom inh, EBV LMP1 NFkB)
